Source: PubChem
Hits are enriched below; roughly 6.6% of the tested compounds scored in any of these assays.
Fluor 339 460: intrinsic fluorescence of library compounds, ex339/em460 – biochemical, MLSMR library, data from DPM-DC assay, artefact control, profiling panel; compound autofluorescence, ex339/em460 nm, NADH buffer; active compounds read high; 1 = no-compound wells, NADH background; fluorescence fold increase at 10 µM; 65,000 compounds, 5.5% hits; AID 709;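 active = at 10 µM, mean starting fluorescence two-fold or more over control wells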;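 also: signal is the first read of a kinetic run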
DPM-DC inhibit: S. pneumoniae DPM-DC inhibition; purified DPM-DC, PK/LDH coupled NADH fluorescence; calls only at 10 µM; 65,000 compounds, 0.49% hits; AID 556;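 active = the 320 compounds with the highest percent inhibition in the single-dose primary screen, excluding strongly autofluorescent ones, cut at about 32% in these data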;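 also: kinetic rate of NADH fluorescence loss reporting ADP formed by the decarboxylase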
PMK inhibit: S. pneumoniae PMK inhibition | inhibition, % at 10 µM | AID 539 | purified PMK, PK/LDH-coupled NADH absorbance 340 nm | 65,000 compounds, 0.49% hits;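 active = top-ranked compounds by inhibition in the single 10 µM screen, taking a fixed number of the strongest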
NADH enzymes: inhibitors of enzymes used to reach an NAD/NADH endpoint; coupled PK/LDH NADH assays, four targets; IC50, µM (titrated, usually from 10 µM); 65,000 compounds, 0.02% hits; AID 774;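 active = single-dose screening hits from any of four coupled enzyme assays that gave an IC50 when retested across doses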;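 also: the DPM-DC format reads NADH fluorescence rather than 340 nm absorbance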
Spn MK inh: inhibitors of Streptococcus pneumoniae mevalonate kinase; inhibition, % at 10 µM; purified MK, PK/LDH-coupled NADH absorbance 340 nm; 65,000 compounds, 0.48% hits;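 active = ranked among the strongest by inhibition in the single 10 µM screen, a fixed top-ranked set picked for dose follow-up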
Each line names hits and unclear results; the compound was inactive in the other large screens; [ ] = remark or other dose.

Cc1ccc2cc3cc(C(=O)NCCC(C)C)oc3nc2c1	Fluor 339 460 5.1 (not shown: DPM-DC inhibit)
CCN(CC(=O)NCc1ccc(F)cc1)CC(O)COCc1cccc(OC)c1 (stereo unspecified)	none
O=C(CSc1nc(-c2ccccc2)cs1)N1CCN(C(=O)c2ccco2)CC1	PMK inhibit 29
Cc1ccc2c(c1)c1cccc3c1n2CCN3CCC(N)=O	Fluor 339 460 2.2 (not shown: DPM-DC inhibit)
COC(=O)C1=CN(CC2CCCO2)C=C(C(=O)OC)C1c1cc(OC)c(OC)c(OC)c1 (stereo unspecified)	Fluor 339 460 2.12 (not shown: DPM-DC inhibit)
O=C(NCCN1CCOCC1)c1ccc2c(c1)N(Cc1ccccc1)CCS2	Fluor 339 460 2.03 (not shown: DPM-DC inhibit)
N#Cc1nn(-c2ccccc2)nc1N1CCCCC1	Fluor 339 460 5 (not shown: DPM-DC inhibit)
Cc1cc(N2CCCCC2)n2ncc(-c3ccccc3)c2n1	Fluor 339 460 2.5
CCC(=O)Nc1c(-c2ccc(OC)cc2)c(=O)c2ccccc2n1C	Fluor 339 460 3.8 (not shown: DPM-DC inhibit)
CCCc1cc(C(=O)Nc2cc(OC)c(Cl)cc2OC)no1	none
CCCCc1nc(NCC2CCCO2)c(C#N)c2c1COC(C)(C)C2 (stereo unspecified)	Fluor 339 460 2.41 (not shown: DPM-DC inhibit)
CC(C)(C)N1C(=O)c2ccc(C(=O)NCc3ccco3)cc2C1=O	none
Cc1cc(C(=O)NCCCn2ccnc2)cs1	none
CCCSc1nc(N2CCCC2)c2c(c1C#N)CC(C)(C)OC2	none
CCc1ccc2[nH]c(=O)c(CN(CCN(C)C)C(=O)Nc3ccccc3)cc2c1	none
Cn1c2c(c(=O)n(C)c1=O)C(c1ccccc1OC(F)F)C1=C(CCCC1=O)N2 (stereo unspecified)	Fluor 339 460 4
CCOC(=O)CSc1nc(-c2ccncc2)ccc1C#N	none
Brc1ccccc1-c1nnc2sc(Cc3ccccc3)nn12	none
CCOC(=O)C1CCN(C(=O)COc2ccc(S(=O)(=O)NC(C)(C)C)cc2)CC1	none
CC(C)C1N=C2c3ccccc3N=C(SCC#N)N2C1=O (stereo unspecified)	Fluor 339 460 2.57
CN(c1ccc(Cl)cc1)c1cc(=O)n(C)c2ccccc12	none
Cc1ccc2cc3cc(C(=O)NCc4ccco4)oc3nc2c1	Fluor 339 460 4.6 (not shown: DPM-DC inhibit)
CCOC(=O)c1cccc(NC(=O)CSc2nnc(-c3cccnc3)n2C)c1	none
COc1ccccc1N1CCN(Cc2ccc(OC)c(OC)c2OC)CC1	Spn MK inh 47
Cc1nn2c(N3CCCC3)cc(C(C)C)nc2c1-c1ccccc1	Fluor 339 460 2.1
Cc1cc(C)n(-c2nc3ccccc3[nH]c2=O)n1	Fluor 339 460 2.8
CC(C)CCNc1nc2c(cc1C#N)COC(C)(C)C2	Fluor 339 460 2.2 (not shown: DPM-DC inhibit)
CN(C(=O)C1CCOC1)c1nnc(-c2cnccn2)s1 (stereo unspecified)	none
O=C(NCCC1=CCCCC1)C1CCCN(c2nc3ccccc3o2)C1 (stereo unspecified)	none
Cc1cccc(OCc2nnc3n2CCCCC3)c1	none
CCCCCOC(=O)CSc1nnc(-c2ccccc2)c(=O)[nH]1	none
N#CCSC1=Nc2ccccc2C2=NC(CCC(=O)N3CCN(c4ccccc4)CC3)C(=O)N12 (stereo unspecified)	none
COc1cc(C2Nc3cccc4cccc(c34)N2)cc(OC)c1O	Fluor 339 460 3.2 (not shown: DPM-DC inhibit)
Cc1ccc(N2CCn3c2nc2c3c(=O)n(CCc3ccccc3)c(=O)n2C)cc1	Fluor 339 460 2.4
CCCCn1c2nc3ccccc3nc2c2c(=O)n(CCC(C)C)cnc21	none
Cn1c(NC(=O)c2cccs2)c(-c2cccs2)c(=O)c2ccccc21	none
Cc1ccc(O)c(CC(C)C)n1	Fluor 339 460 2
CCCC(=O)Nc1ccc(N2CCN(C(=O)CCC)CC2)cc1	DPM-DC inhibit active
COc1ccc(NC(=O)CCc2nc(-c3ccccc3F)no2)cc1	none
c1ccc2c(c1)ncn2Cc1nnc2sc(-c3ccc4c(c3)OCO4)nn12	Fluor 339 460 3.8 (not shown: DPM-DC inhibit)
CCOC(=O)c1[nH]c2ccc(OC)cc2c1NC(=O)CN1CCSCC1	Fluor 339 460 3.89 (not shown: DPM-DC inhibit)
CCOC(=O)CCc1c(C)c2ccc(OCC(=O)N(CC)CC)c(C)c2oc1=O	Fluor 339 460 3.8 (not shown: DPM-DC inhibit)
COc1ccc(-c2cc(N3CCCC3)n3ncnc3n2)cc1	none
O=C(NCc1ccco1)c1cc2ccccc2o1	none
COC(=O)C1=C(N)OC2=C(C(=O)CC(C)(C)C2)C1c1ccoc1 (stereo unspecified)	none
CC1(C)Cc2c(C#N)c(NCc3ccco3)nc(-c3ccco3)c2CO1	Fluor 339 460 2.25 (not shown: DPM-DC inhibit)
CC(=O)NCCc1cc2ccc(C)c(C)c2[nH]c1=O	none
Clc1ccc2[nH]c3c(NCCN4CCOCC4)ncnc3c2c1	none
COc1cccc(/C=N/n2c(C)nc3ccccc32)c1OC	none
Cc1cc(C)c2cc(C#N)c(N3CCCC3)nc2c1	Fluor 339 460 2.2
COC(=O)C1=CNC=C(C(=O)OC)C1c1ccc(Cl)cc1	Fluor 339 460 3.84 (not shown: DPM-DC inhibit)
Cc1ccc(S(=O)(=O)c2cc3c(=O)n4ccccc4nc3n(CC3CCCO3)c2=N)cc1C (stereo unspecified)	Fluor 339 460 2.21, DPM-DC inhibit active[fluoresces]
O=c1cc(N2CCC3(CC2)OCCO3)[nH]c(=O)n1-c1ccc(Br)cc1	none
CCOc1ccc2[nH]c(=O)c(CN(Cc3ccccc3)C(=O)N3CCCC3)cc2c1	Fluor 339 460 2.1
CCSc1nc2c(c(=O)[nH]1)C(c1ccccn1)C1=C(CC(C)(C)CC1=O)N2 (stereo unspecified)	Fluor 339 460 2.2 (not shown: DPM-DC inhibit)
Cc1ccc2oc(-c3ccc(NC(=O)c4ccc5c(c4)OCO5)cc3)nc2c1	Fluor 339 460 3.66 (not shown: DPM-DC inhibit)
CCOC(=O)C1CCCN(c2ncnc3c2[nH]c2cccc(OC)c23)C1 (stereo unspecified)	Fluor 339 460 3.7 (not shown: DPM-DC inhibit)
COc1ccc(OC)c(CN2CCN(c3ccccc3OC)CC2)c1	Spn MK inh 51
CCOC(=O)c1ccc(COC(=O)c2cc3ccccc3oc2=O)o1	none
CC(=O)c1c(C)nc2nonc2c1N	Fluor 339 460 2.01
O=c1c2nnn(Cc3ccccc3)c2ncn1C/C=C/c1ccccc1	none
Cn1cnc(S(=O)(=O)NCc2cccs2)c1	none
Cn1c(SCC(=O)NCc2ccco2)nc2ccccc2c1=O	PMK inhibit 25
C=CCNc1nc(N2CCCC2)nc2ccccc12	Fluor 339 460 2.7, DPM-DC inhibit active
CC(=O)Cc1nsc(NC(=O)c2ccc(COc3ccccc3)o2)n1	none
CCOC(=O)CSc1nc(-c2ccc3c(c2)OCO3)ccc1C#N	Fluor 339 460 2.2 (not shown: DPM-DC inhibit)
CCOc1ccc2[nH]c(=O)c(CN(C(=O)N3CCOCC3)C3CC3)cc2c1	Fluor 339 460 3.8 (not shown: DPM-DC inhibit)
Cc1cc(-c2ccccc2)nc(=O)[nH]1	none
Cc1cc(C)c2cc(CN(CCO)C(c3nnnn3Cc3ccc(F)cc3)C(C)C)c(=O)[nH]c2c1 (stereo unspecified)	none
COc1ccc(-n2ncc3c(N4CCC(C(N)=O)CC4)ncnc32)cc1	none
CCCc1cc(N2CCN(c3ccccn3)CC2)n2nc(C)c(-c3ccccc3)c2n1	Fluor 339 460 2.8
Cc1csc(=Nc2ccc(S(=O)(=O)N3CCOCC3)cc2)n1Cc1ccco1	none
CCOC(=O)C1CCN(C(=O)CSc2nnc(-c3ccco3)n2-c2ccccc2)CC1	none
Cc1nn(-c2ccccn2)c2c1C(c1ccsc1)C1=C(CCCC1=O)N2 (stereo unspecified)	Fluor 339 460 4.9 (not shown: DPM-DC inhibit)
